In ChEMBL document CHEMBL4513216, “Probing the Open Global Health Chemical Diversity Library for Multistage-Active Starting Points for Next-Generation Antimalarials” (ACS Infect Dis, 2020):
The whole screen tested about 68,000 compounds, of which about 2,700 (4%) showed an effect of 50% or more. The list comes from a sample in which strong results are over-represented; it also holds similar structures and randomly drawn compounds.

tested on: Plasmodium berghei; assay: Screen against P. berghei liver stage (PbLuc), transformed with Luciferase, at 2uM; type: functional, HepG2; conditions: tested at 2 uM

Question: With `COCCOCC(=O)Nc1ccc(C)cc1F` as the compound, how does the INHIBITION read?
Answer: Its INHIBITION is 11.28%.

Question: For `CCOCc1cncc2c1CCN(S(=O)(=O)c1cccc(C)c1)C2`, which INHIBITION is on record?
Answer: The INHIBITION was 9.36%.

Question: For `CC(CNC(=O)N1CCC(CO)CC1)Cc1cccs1` (stereo not drawn), which INHIBITION is on record?
Answer: The INHIBITION was 21.24%.

Question: For `Cc1ccc([C@@]2(O)CC[C@@H]3CN(S(=O)(=O)C(C)C)C[C@@H]32)cc1`, which INHIBITION is on record?
Answer: Its INHIBITION is 40.31%.

Question: With `Cc1nc(N2CCCC2)nc2c1CN(C(=O)NC(C)C)CC2` as the compound, how does the INHIBITION read?
Answer: The INHIBITION was 60.05%.

Question: Which INHIBITION does the source give for `O=C(NCCc1ccccn1)[C@@]12CCO[C@@H]1CCN(CC1CC1)C2` here?
Answer: Its INHIBITION is 51.81%.

Question: With `Fc1cnc(N2CCO[C@H]3[C@H](OCC4CCOCC4)CC[C@@H]32)nc1` as the compound, how does the INHIBITION read?
Answer: Its INHIBITION is -39.98%.

Question: Which INHIBITION does the source give for `Cc1cnc(C2(C)CCN(Cc3cscn3)CC2)s1` here?
Answer: The INHIBITION was 50.32%.

Question: For `COc1cc2c(nn1)CCN(Cc1nc(Cc3ccccc3)no1)C2`, which INHIBITION is on record?
Answer: Its INHIBITION is 48.93%.

Question: How did the INHIBITION turn out when `CN(C)CC(=O)N1C[C@H]2CCC[C@@]2(COc2ccccn2)C1` was run?
Answer: Its INHIBITION is 19.44%.

Question: How did the INHIBITION turn out when `CC(=O)N1CCC(c2ccnc(Nc3cnccn3)n2)C1` (stereo not drawn) was run?
Answer: The INHIBITION was 28.45%.

Question: `CS(=O)(=O)N1C[C@H]2CC[C@@H](C1)N(Cc1ccc3nsnc3c1)C2` was tested. Which INHIBITION did it give?
Answer: Its INHIBITION is 6.3%.

Question: How did the INHIBITION turn out when `Cc1ncc(CNCCO)c2cc(C(=O)c3ccc(Br)cc3)oc12` was run?
Answer: Its INHIBITION is 29.19%.

Question: How did the INHIBITION turn out when `Cc1ncsc1C(=O)NC1CCN(c2ncccc2C#N)CC1` was run?
Answer: The INHIBITION was -4.58%.

Question: `CCN(Cc1ccc2c(c1)OCCO2)C(=O)NCc1cc[nH]n1` was tested. Which INHIBITION did it give?
Answer: The INHIBITION was 21.31%.

Question: Which INHIBITION does the source give for `CC1(C)[C@@H]2CC=C(CN3CCCn4nc(CCC(=O)O)cc4C3)[C@H]1C2` here?
Answer: The INHIBITION was 6.88%.

Question: Which INHIBITION does the source give for `Cc1ccc(-c2ncc(CNc3cnccc3CO)s2)cc1` here?
Answer: Its INHIBITION is -13.13%.

Question: `O=C(C1CCCO1)N1CCc2ncnc(NC3CCC3)c2CC1` (stereo not drawn) was tested. Which INHIBITION did it give?
Answer: Its INHIBITION is 46.32%.

Question: `CN(Cc1ccccc1F)C(=O)CS(=O)(=O)Cc1ccc(Cl)c(Cl)c1` was tested. Which INHIBITION did it give?
Answer: Its INHIBITION is -10.5%.

Question: For `Cc1ncc(CNC(C)(C)CO)c2cc(C(=O)c3ccc(Br)cc3)oc12`, which INHIBITION is on record?
Answer: Its INHIBITION is 61.06%.

Question: For `CCCNC(=O)CN1CCN(Cc2csc(C(C)(C)C)n2)CC1`, which INHIBITION is on record?
Answer: Its INHIBITION is 22.1%.

Question: With `COCCN1CCC(Nc2c(F)cc(C#N)cc2F)CC1` as the compound, how does the INHIBITION read?
Answer: The INHIBITION was -22.01%.

Question: `CCS(=O)(=O)N1CCC2(CCCN(Cc3ccc(F)c(F)c3)C2=O)C1` (stereo not drawn) was tested. Which INHIBITION did it give?
Answer: Its INHIBITION is 50.59%.

Question: For `C[C@H](c1ccc(Cl)cc1)n1c(C2CC2)n[nH]c1=O`, which INHIBITION is on record?
Answer: The INHIBITION was 62.51%.

Question: For `CCN(CC(F)(F)F)C(=O)C1CCCN(Cc2nc(C)c(C)o2)C1` (stereo not drawn), which INHIBITION is on record?
Answer: Its INHIBITION is 35.46%.

Question: `CNC(=O)C1CN(c2ccnc(C)n2)CCN1Cc1ccccc1` (stereo not drawn) was tested. Which INHIBITION did it give?
Answer: Its INHIBITION is -10.89%.

Question: How did the INHIBITION turn out when `Oc1coc2cc(OC[C@@H]3CCCN4CCCC[C@H]34)ccc12` was run?
Answer: Its INHIBITION is -61.71%.

Question: Which INHIBITION does the source give for `O=C(Cn1ccc2ccc(Cl)cc21)NCc1ccc(C(=O)O)cc1` here?
Answer: Its INHIBITION is 30.98%.
